# The list is not random: actives were taken first. Their share in the collection is about 14%.
# 4MU fluor – compound fluoresces in the 4-MU spectral region; compound autofluorescence, 340/450 nm, 4-MU equivalents; hits give high values; max dye-equivalent concentration, M; 11% of 59,000 active; in the data active = max dye-equivalent concentration above about 10 nM; inconclusive = mostly about 1.1 nM to 9.6 nM
#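 Compounds in 100 mM Tris, pH 8.0, incubated 15 min at room temperature, then fluorescence read at 340 nm excitation/450 nm emission. Signal converted to 4-MU dye-equivalent concentration using an on-plate six-point 4-MU standard curve.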
# CRE-bla Fsk – CRE-bla signaling modulation under forskolin stimulation; 2.5% of 71,000 active; Potency, µM (highest dose often 38.2 µM), without a hit: at the top dose activity change, negative = inhibition, hits mostly activators; CHO CRE-bla reporter (cAMP response element driving beta-lactamase), forskolin EC10, beta-lactamase ratio; active = well fitted activation curve with a large enough effect in the signal ratio, with a control signal flat, not every such curve was filed as active; inconclusive = small, poorly fitted or top-dose-only effect, or effect the other way, or a change in a side signal; the % refers to the signal ratio; note: potency is the fitted concentration of half-maximal effect; % of control where 0% means no effect
#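 CRE-bla CHO reporter cells treated with compound titration plus EC10 NKH 477 (water-soluble forskolin), incubated 3 h at 37 °C; CCF4 loading 2 h at room temperature, 460/530 nm emission ratio read, AC50 values derived for positive or negative modulators.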
# A350 fluor – compounds fluorescent in Alexa 350 spectral region; AID 590; 11% of 59,000 active; Compound autofluorescence, 340/450 nm, Alexa 350 dye-equivalents; hits give high values; max dye-equivalent concentration, M; in the data active = max dye-equivalent concentration above about 10 nM; inconclusive = mostly about 1.1 nM to 9.6 nM
# HADH2 inh – blocks human hydroxyacyl-CoA dehydrogenase type II; recombinant HADH2, NADH fluorescence, beta-hydroxybutyryl-CoA; 3.4% of 73,000 active; Potency, µM (titrated, usually from 57.1 µM), inactives show top-dose activity change, negative = inhibition, hits mostly inhibitors; note: potency is the fitted concentration of half-maximal effect; % is set by controls: 0 for no effect and ±100 for the full control effect; nearly all actives have a fitted effect of over 60% in size
# Target sequence (Q99714 whole entry, looked up, one chain of several): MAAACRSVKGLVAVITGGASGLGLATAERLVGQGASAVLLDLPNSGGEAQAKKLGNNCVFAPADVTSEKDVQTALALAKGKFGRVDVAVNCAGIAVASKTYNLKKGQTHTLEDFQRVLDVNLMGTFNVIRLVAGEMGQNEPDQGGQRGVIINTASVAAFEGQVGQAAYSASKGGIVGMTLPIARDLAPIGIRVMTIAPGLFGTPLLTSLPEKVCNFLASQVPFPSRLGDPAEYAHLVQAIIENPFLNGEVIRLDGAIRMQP
#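 Buffer 100 mM Tris-HCl pH 9.0/0.01% Tween-20; HADH2 20 nM; NAD+ 1 mM; beta-hydroxybutyryl-CoA 90 uM (all final). 15 min cpd preincubation, RT.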
# HSD17B inh – HSD17B dehydrogenase inhibition; Q99714; recombinant HSD17B10, NADH fluorescence kinetic; Potency, µM (series often up to 57.1 µM), for inactives: at the highest dose activity change, negative = inhibition, usual class: inhibitors; 7.6% of 75,000 active; AID 893;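 note: the protocol describes HADH2 (HSD17B10) and not the HSD17B4 of the title; potency is the fitted concentration of half-maximal effect; % is set by controls: 0 for no effect and ±100 for the full control effect; nearly all actives have a fitted effect of over 70% in size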
#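 Enzyme plus compound, 15 min room temperature; substrate mix added (NAD+ 1 mM, beta-hydroxybutyryl-CoA 90 uM final); plates read kinetically for NADH fluorescence. HADH2 was His-tagged, E. coli-derived, 20 nM.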
# AID923 – qHTS Assay for Allosteric/Competitive Inhibitors of Caspase-1: Spectroscopic Profiling in AFC Spectral Region | compound fluorescence, AFC spectral region (405/520 nm) | 1.1% of 75,000 active | Potency, µM (top dose mostly 57.5 µM), without a hit: at the top dose fluorescence increase, most hits filed as activators | AID 923, 2007; note: potency is the fitted concentration of half-maximal effect; 0% is about no effect
#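 Baseline compound fluorescence (AFC region, 405 nm ex/520 nm em) taken from the intercept of kinetic reads with 50 nM caspase-1 and 5 uM Ac-WEHD-AFC; normalized to an on-plate AFC standard curve; compounds titrated up to 57 uM.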
# An asterisk follows results filed as active; i = inactive; ? = inconclusive; · = not tested or not shown; [ ] = remark or other dose. Unless noted, calls come from the whole dose curve; as a rule, active = well fitted curve in the direction sought with a large enough effect; inconclusive = small, poorly fitted or top-dose-only effect, or another doubt; inactive = no such curve, though single readings can be large; an effect the other way counts as inactive or inconclusive.
SMILES,4MU fluor,CRE-bla Fsk,A350 fluor,HADH2 inh,HSD17B inh,AID923
Cc1ccc(NC(=O)CC(O)(C(F)(F)F)C(F)(F)F)c(Br)c1,i,10%,i,8%,8%,-1%
Cc1cc(C(F)(F)F)nc(NCc2ccc(F)cc2)n1,i,?,i,0%,?,-2%
CCOC(=O)CSC1=C(C#N)C(c2ccc(C)cc2)C2=C(CCCC2=O)N1 (stereo unspecified),8e-08M*,-2%,1.1e-07M*,-14%,96%,2%
CN(C(=O)CCCOc1ccc2[nH]c(=O)ccc2c1)C1CCCCC1,8.2e-08M*,28%,8e-08M*,-26%,32µM*,-4%
Cc1ccc(OCCNC(=O)c2ccccc2N)cc1,·,-3%,·,?,25µM*,1%
Cc1cc(C)n(-c2nc3ccccc3c3nc(C)nn23)n1,·,10µM*,·,5%,-8%,-1%
NCCSc1nc(-c2ccccc2)c(-c2ccccc2)o1,i,?,i,5%[11.4 µM],1µM*,-1%[11.5 µM]
Oc1cccnc1CN1CCCCC1,i,0%[7.6 µM],i,10%[11.4 µM],8%[11.4 µM],1%[11.5 µM]
CCN1C(=O)/C(=C/N2CCc3ccccc32)SC1=S,i,0%,?,13%,2%,4%
CCCn1c(-c2ccc(F)cc2)nc2c(NCCN3CCSCC3)nc(C)nc21,·,?,·,-3%,?,-1%
COC(=O)/C=C/C(C)=C/C=C/C(C)=C/C=C/C=C(C)/C=C/C=C(C)/C=C/C(=O)O,·,·,·,·,-23%,-1%
CCOC(=O)N1CCC(NC(=O)c2cc3ccccn3n2)CC1,·,-3%,·,-22%,?,-3%
CC(C)c1ccccc1S(=O)c1ccccc1C(C)(C)O (stereo unspecified),i,11%[7.6 µM],i,5%[11.4 µM],-2%[11.4 µM],0%[11.5 µM]
O=C(Oc1ccccc1)N1CCC2(CC1)CN(c1ccccn1)C2,i,?,i,6%,?,0%
O[C@@H](c1ccccc1)C1CCN(CCc2ccccc2)CC1,·,-27%,·,8%,4%,0%
O=C(COc1ccc(Cl)cc1)N1CCN(c2ncccn2)CC1,i,-20%,i,12%,3%,0%
CCOC(=O)CNC(=O)CSc1ncnc2c1cnn2Cc1ccccc1,i,?,?,-1%,0%,1%
O=C(O)CSc1nc(-c2ccccc2)nc2c1oc1ccccc12,2.3e-08M*,?,2.2e-08M*,-23%,4%,-1%
COC(=O)C1(C)Nc2ccccc2C(=O)N1c1ccccc1C (stereo unspecified),·,-9%,·,?,32µM*,3%
CCOC(=O)c1cnc(-n2nc(C)cc2C)nc1NC1CCCCC1,1e-08M*,3%,1.2e-08M*,-5%,9%,0%
CN(C)CCCNc1oc(-c2cccc(Cl)c2)nc1C#N,8.2e-08M*,13%,1e-07M*,25µM*,32µM*,0%
CCN(CC)S(=O)(=O)c1ccc(NC2c3ncccc3C(=O)N2Cc2ccccc2)cc1 (stereo unspecified),1.2e-08M*,-22%,1.2e-08M*,?,?,-3%
O=S1(=O)NC2CCCCCN2c2ccc(F)cc21 (stereo unspecified),2e-07M*,-9%,2.6e-07M*,?,32µM*,-1%
CC(=O)Nc1ccc(C(=O)Nc2ccc3c(c2)OCO3)cc1,i,?,i,3%,-9%,1%
CN=c1scc(C)n1/N=C/c1ccc(O)cc1O,3.8e-08M*,5%,3.3e-08M*,-21%,-26%,0%
CCCN(CCC)CCCNC(=O)CS(=O)Cc1nc(-c2ccc(OC)c(OC)c2)oc1C (stereo unspecified),i,-19%,i,-6%,25µM*,1%

# Screening data deposited in PubChem by National Center for Advancing Translational Sciences (NCATS).
